# Screens as filed in PubChem.
# The list is not random: actives were taken first. Their share in the collection is about 2.2%.
# APP transl inh – APP translation inhibition; SH-SY5Y APP 5'UTR-luciferase reporter, luminescence; inhibition, % at 2 µM; 190,000 tested, 0.82% active;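 active = inhibition above a set limit, derived from the sample mean plus 3 SD, cut at about 45% in these data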
# aSyn 5UTR inh – MLPCN primary screen, SNCA 5' untranslated region. alpha-synuclein 5'UTR reporter, inhibitor activity. inhibition, % (tested at 7.5 µM). 300,000 tested, 0.82% active; in the data active = inhibition above about 60%;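 note: H4 neuroglioblastoma cells stably carrying SNCA 5'UTR luciferase fusion; 0% = DMSO wells and 100% = positive control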
# Ba/F3 V617F tox – loss of viability in JAK2V617F-driven Ba/F3 cells; AID 1446; Ba/F3 EpoR-JAK2V617F viability, ATP luminescence; 220,000 tested, 1.1% active; inhibition, % at 5.6 µM;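 active = inhibition above the campaign mean plus 3 SD over all tested compounds, cut at about 24% in these data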;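 note: cytokine-independent growth of Ba/F3 cells driven by EpoR plus mutant JAK2; 0% = DMSO-treated cells and 100% = JAK inhibitor I control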
# BaF3 tox – parental Ba/F3 viability inhibition as JAK2V617F counter-screen. AID 1486. 220,000 tested, 1.1% active. CellTiter-Glo ATP luminescence. inhibition, % at 5.6 µM;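 active = inhibition above a per-campaign cutoff, the mean inhibition of all tested compounds plus 3 SD, cut at about 27% in these data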;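 note: 0% = DMSO wells and 100% = JAK Inhibitor I control wells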
# KLF5 inh – inhibitors of KLF5 expression; inhibition, % at 5 µM; DLD-1 KLF5 promoter-luciferase reporter, luminescence; 290,000 tested, 0.23% active;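 active = inhibition above a per-plate limit of that plate's mean compound inhibition plus 3 SD, cut at about 60% in these data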;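 note: 0% = DMSO wells and 100% = LY294002 at 200 µM; higher means less KLF5 promoter-driven luciferase light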
# IEC-6 tox-1 – kills IEC-6 intestinal cells in KLF5 counter-screen; 290,000 tested, 0.78% active; inhibition, % at 5 µM; IEC-6 cytotoxicity, luminescence viability; AID 1825;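 note: 0% = plate median of test compound wells and 100% = cytotoxic reference compound wells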
# KLF5 inh confirm – confirmation of KLF5 inhibitors. shares compounds with KLF5 inh. DLD-1 KLF5 promoter firefly luciferase reporter, luminescence. inhibition, % at 4 µM. AID 1834. 610 tested, 79% active;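 active = inhibition above a set limit taken from the earlier primary screen, cut at about 63% in these data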;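 note: 0% = DMSO wells and 100% = LY294002 at 200 µM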
# IEC-6 tox-2 – rat IEC-6 cytotoxicity, KLF5 inhibitor counter-screen; inhibition, % at 4 µM; IEC-6 rat intestinal cells, viability luminescence; shares compounds with KLF5 inh; 610 tested, 56% active; in the data active = inhibition above about 23%;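 note: cells exposed to compounds for 48 hours before viability read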
# IEC-6 cytotox cf – confirmation of cytotoxic compounds in rat IEC-6 intestinal epithelial cells; shares compounds with IEC-6 tox-1; IEC-6 rat intestinal epithelial viability, luminescence; inhibition, % at 5 µM; 1,900 tested, 63% active; AID 1907;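 note: 0% = vehicle and 100% = reference cytotoxic drug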
# * = called active by the depositor; . = no result shown. Cut-off read from the data, not from the text of the source, unless noted: active = inhibition above about 22%; inactive = the rest.
SMILES,APP transl inh,aSyn 5UTR inh,Ba/F3 V617F tox,BaF3 tox,KLF5 inh,IEC-6 tox-1,KLF5 inh confirm,IEC-6 tox-2,IEC-6 cytotox cf
CCC1=Nc2cc(C(=O)NCc3ccco3)ccc2Sc2ccc(C)cc21,94*,104*,86*,84*,75*,81*,88*,67*,65*
COc1ccccc1C(=O)Nc1nc2ccccc2[nH]1,.,100*,.,.,101*,80*,105*,58*,69*
CCOc1ccc(-n2c(SCC(=O)NC)nnc2-c2ccco2)cc1,.,-10,.,.,-23,-2,.,.,.
O=C(Nc1nc(-c2ccccn2)cs1)c1ccccc1-n1cnnn1,.,98*,66*,63*,71*,90*,76*,59*,70*
O=C(NCc1cccc(F)c1)c1ccc2nc(N3CCOCC3)sc2c1,.,11,.,.,-50,8,.,.,.
CCOC(=O)C1(CCOc2ccccc2)CCN(Cc2ccc(O)c(OCC)c2)CC1,.,-47,.,.,-31,0,.,.,.
Cc1sc2nc(SCC(=O)NCc3cccs3)[nH]c(=O)c2c1C,8,-5,2,3,-30,-1,.,.,.
CC(O)(CC(=O)O)CC(=O)O,.,-3,.,.,.,.,.,.,.
COc1cccc(/C=N/NC(=O)c2c(C)nc3ccc(Cl)cn23)c1O,.,35,.,.,93*,83*,88*,63*,47*
O=C(c1cc(-c2ccncc2)nc2c(Cl)cccc12)N1CCN(c2ccccc2F)CC1,.,99*,.,.,66*,67*,65*,47*,54*
CC(CCc1ccccc1)NC(=O)C(=O)c1c[nH]c2ccccc12 (configuration not stated),.,13,.,.,-25,-3,.,.,.
CCc1ccc(S(=O)(=O)/N=C2\C=C(Nc3ccc(O)cc3)C(=O)c3ccccc32)cc1,.,101*,.,.,96*,102*,69*,60*,67*
COc1ccc(/C=N/NC(=O)CNC(=O)c2ccncc2)cc1,.,5,.,.,-19,2,.,.,.
CCCC(=O)NC(c1ccccc1OC)c1ccc2cccnc2c1O (configuration not stated),75*,124*,102*,101*,91*,101*,97*,47*,.
CC1CCN(C(=O)CSc2nnc(CNC(=O)c3ccc(F)cc3)o2)CC1,.,5,.,.,-7,-2,.,.,.
O=C(Cc1ccccc1)N/N=C/c1ccc([N+](=O)[O-])s1,2,16,4,7,-10,7,.,.,.
Cc1cccc(NC(=O)N2CCCC(CNC(=O)c3ccccc3Cl)C2)c1C (configuration not stated),.,-7,.,.,2,-6,.,.,.
COc1ccc(C2=Nn3c([n+](C)c4ccccc43)SC2)cc1,13,2,100*,77*,15,30*,.,.,24*
COCC1CCCN(Cc2cn(-c3ccccc3)nc2-c2ccc3c(c2)OCO3)C1 (configuration not stated),-6,0,-1,3,-3,-4,.,.,.
COc1cccc(NC(=O)Nc2nc(SC)ns2)c1,.,-151,.,.,-159,-2,.,.,.
CC(=O)c1sc2c(c1N)c(=O)[nH]c(=O)n2-c1ccccc1,.,15,.,.,-15,5,.,.,.
CC1=Nc2ccccc2/C1=C\c1sc(Nc2ccc(C)cc2)nc1O,96*,-5,76*,75*,66*,79*,85*,58*,54*
Cc1ccccc1-c1cc2c(nn1)-c1ccccc1C2=O,-17,-13,91*,88*,102*,102*,-80,13,41*
Cc1ccc(NC(=O)CN(C)C(=O)c2ccccc2Sc2ccccc2C#N)cc1,.,3,.,.,.,.,.,.,.
CCOC(=O)N1CCC(NC(=O)c2ccc3c(c2)N=C(C)c2c(C)ccc(C)c2S3)CC1,.,37,.,.,71*,87*,87*,61*,67*
SMILES,APP transl inh,aSyn 5UTR inh,Ba/F3 V617F tox,BaF3 tox,KLF5 inh,IEC-6 tox-1,KLF5 inh confirm,IEC-6 tox-2,IEC-6 cytotox cf
O=C1CCCN1CCC(=O)N1CCCC(Nc2ccc(F)c(F)c2)C1 (configuration not stated),.,6,.,.,-54,1,.,.,.
COc1ccccc1-c1cc(C(=O)N2CCOCC2)no1,.,-125,.,.,-137,0,.,.,.
CCn1c(/C=C/N(C(C)=O)c2ccccc2)[n+](CC)c2ccc(Cl)cc21,-11,-14,-4,10,-13,2,.,.,.
CCCCC(=O)NC(c1ccc(N(C)C)cc1)c1ccc2cccnc2c1O (configuration not stated),.,62*,.,.,85*,62*,88*,64*,86*
O=C(Nc1ccc(Cc2ccncc2)cc1)c1cc(F)c(F)cc1Cl,-6,53,2,2,-15,31*,.,.,48*
COc1ccc(C(NC(=O)C(C)C)c2ccc3cccnc3c2O)cc1 (configuration not stated),.,79*,74*,54*,85*,22*,87*,52*,66*
O=C(Cc1ccc(N2CCNC2=O)cc1)N1CCCC(Nc2cccc(F)c2)C1 (configuration not stated),.,64*,.,.,70*,71*,71*,47*,56*
O=C(Cc1ccc(N2CCNC2=O)cc1)N1CCCC(Nc2ccc(F)c(F)c2)C1 (configuration not stated),.,13,.,.,67*,48*,69*,62*,35*
Cc1cc(S(=O)(=O)N2CCN=C2c2ccccc2)ccc1F,-7,35,1,3,-35,1,.,.,.
Cc1cccc(NC(=O)CSc2ncnc3sc(C)cc23)c1,.,-11,.,.,-2,3,.,.,.
CCN(c1cccc(C)c1)S(=O)(=O)c1ccc(-c2cc(C)no2)s1,.,26,.,.,72*,67*,59,37*,37*
O=C(Nc1ccc2nc3n(c(=O)c2c1)CCCCC3)c1c(F)ccc([N+](=O)[O-])c1F,.,85*,.,.,62*,92*,-19,22,32*
CCn1c2ccccc2c2cc(Nc3cc(C)nc4ncnn34)ccc21,96*,82*,84*,86*,75*,94*,82*,72*,72*
Cc1ccc(NC(=O)Nc2ccon2)cc1,.,-102,.,.,-82,0,.,.,.
Cc1ccc(Nc2nc(-c3c(C)nc4ncccn34)cs2)cc1,95*,84*,76*,78*,73*,90*,79*,73*,59*
